Data as given in PubChem BioAssay.
“And” between values parts separate entries of the source, which are not always exact repeats. Identical values can stand only once. Inconclusive results are not listed. For some assays here: Potency and affinity values are given separately. The source made the active and inactive calls. Unless noted, no rule for the calls is given here.

What was measured:
[1] = target: 6-phosphogluconate dehydrogenase, decarboxylating (Homo sapiens) (UniProt P52209); assay: inhibition of human phosphogluconate dehydrogenase – biochemical, recombinant enzyme, NADPH absorbance, primary screen (AID 1159550;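 active = at least 20% inhibition of 6-phosphogluconate dehydrogenase activity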); details: recombinant 6PGD, NADPH absorbance 341 nm; at 10 µM; stronger effect = higher value
[2] = EMT-state selective cytotoxicity in co-culture – imaging, PC-3E GFP, TEM4-18 mCherry, primary screen (AID 1345086;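 active = compounds killing one labelled cell type while sparing the other, by normalised counts and ratio limits, not self-fluorescent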;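 as to all read-outs here: cells exposed to compound for 72 h before imaging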;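 as to red/green cell ratio (normalised): normalised mesenchymal count divided by normalised epithelial count so high means epithelial killing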); details: PC-3E GFP / TEM4-18 mCherry co-culture, imaging cell counts, at 1 µM; for red/green cell ratio (normalised): actives lie on both sides
[3] = system: Aerobactin synthetase IucA (Klebsiella pneumoniae hvKP1); assay: IucA enzyme inhibition, primary screen, biochemical, Spectrum library (AID 1346200); details: malachite green pyrophosphate, A620, at 8 µM, stronger effect = lower value;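 also: 100% = wells without compound and 0% = wells lacking enzyme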
[4] = system: Aerobactin synthetase IucA (Klebsiella pneumoniae, hypervirulent); assay: biochemical IucA inhibition screen of LOPAC library by absorbance (AID 1346212); details: IucA enzyme assay, absorbance (OD) readout; stronger effect = lower value;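 tested at 8 µM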;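 also: 100% = no compound wells and 0% = no enzyme wells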
[5] = viability loss with induced miR-34 in A549 – imaging, A549 dox-inducible miR-34, nuclei and caspase counts, primary screen (AID 1347080;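 active = compounds whose cell count with miR-34 switched on is under 0.7 times the count with it off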); details: A549 miR-34 inducible, Hoechst nuclei count, 48 h
[6] = galactose survival enhancers in mitochondrial complex I cybrids – cell-based, galactose medium, ATP luminescence, primary screen (AID 1645843;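 active = z-score of at least 1.8 in each of two replicates, scored against plate mean and spread of sample wells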;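 also: positive z means more ATP and so rescue of galactose-driven cybrid death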); details: complex I mutant cybrid cells, 72 h, stronger effect = higher value
[7] = target: NAD(+) hydrolase SARM1 (Homo sapiens) (UniProt Q6SZW1); assay: blocking NAD cleavage by SARM1 SAM-TIR – cell lysate, NAD-Glo luminescence (AID 1508614;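 active = compound whose remaining NAD level is above about 45 nM, limit read from the data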;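 also: higher remaining NAD means stronger inhibition of SARM1 NADase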); details: SAM-TIR HEK293T lysate NADase, at 1 µM, stronger effect = higher value
[8] = target: Mitogen-activated protein kinase 7 (Homo sapiens) (UniProt Q13164); assay: Gal4-ERK5 driven luciferase induction – cell-based, HTS, primary screen (AID 1508626;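 active = luciferase signal above three times the same-plate solvent-only control wells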;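 also: luciferase driven by Gal4-ERK5 fusion binding five Gal4 sites before minimal TATA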); details: HeLa Gal4-ERK5 transactivation, 18 h, at 5 µM, stronger effect = higher value
[9] = P. berghei load reduction in hepatocytes – cell-based, HepG2, luciferase luminescence, HepG2 viability, primary screen (AID 624349; in the data active = parasite load remaining mostly below about 12%, no sharp cut-off; inactive = mostly above about 10%;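 also: 100% = mean of DMSO negative control wells on the same plate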); details: P. berghei liver stage in HepG2, luciferase luminescence, concentration not given here; parasite load remaining: stronger effect = lower value; viability: measured here: HepG2 viability without parasites
[10] = target: ATP-dependent translocase ABCB1 (Homo sapiens) (UniProt P08183); assay: P-glycoprotein substrate transport blockade – cell-based (AID 377; in the data active = fluorescence slope change above about 50%); details: MDR1-expressing cells, fluorescent substrate accumulation slope; stronger effect = higher value; concentration not given here
[11] = blockers of polyQ-driven CASP3 activation – cell-based (AID 1583); details: polyglutamine-induced caspase-3 activation, cell assay; stronger effect = higher value;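 tested at 10 µM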
[12] = yeast 75Q aggregation reduction – 75Q-TubU reporter (AID 1593); details: Yeast 75Q polyglutamine aggregation reporter
[13] = restoration of touch response, mutant HTT neurons – whole organism, C. elegans mechanosensory neurons, N-terminal huntingtin (AID 1599); details: C. elegans polyQ-huntingtin mechanosensory neurons, stronger effect = higher value
[14] = blockers of cytochrome c efflux from mitochondria – biochemical, purified mitochondria (AID 1603); details: stronger effect = lower value;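 also: mouse liver mitochondria challenged with calcium chloride; signal normalized to the plate average as 100%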
[15] = polyglutamine aggregate formation blockers (AID 1604); details: polyglutamine-induced protein aggregation inhibition assay; stronger effect = higher value; tested at 2.5 µM
[16] = glutamate transport activators, MN-1 cells, MN-1 cell line (AID 1612); details: MN-1 motor neuron cells, stronger effect = higher value;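 also: tested at 1 µM final; 0% = mean of DMSO vehicle wells on each plate; positive means more glutamate uptake than control and negative means less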
[17] = GFP-Q80 aggregate reduction, neuronal-like cells, cell-based, NGF-treated PC12, GFPQ80 (AID 1614); details: PC12 NGF-treated GFP-polyQ80 inclusion reduction;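 also: lower means fewer inclusions and 0 means no inclusions at all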
[18] = 75Q-TubH aggregate inhibition, S. cerevisiae, yeast (AID 1616); details: S. cerevisiae 75Q-TubH polyglutamine aggregation suppression; stronger effect = higher value
[19] = compounds altering viability of human ES cells (AID 493140); details: human embryonic stem cell survival screen; stronger effect = higher value;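 also: cells exposed to compounds for four days before counting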
[20] = measured here: epithelial PC-3E GFP cell survival
[21] = measured here: mesenchymal TEM4-18 mCherry cell survival
[22] = measured here: relative caspase fold change +Dox/-Dox
[23] = measured here: total cells with miR-34 induction, stronger effect = lower value
[24] = measured here: total cells without miR-34 induction
[25] = counts scaled to control wells, 1 = unselective

NAD(+) hydrolase SARM1 (Homo sapiens), sequence (Q6SZW1 whole entry, looked up, the tested form may be a part): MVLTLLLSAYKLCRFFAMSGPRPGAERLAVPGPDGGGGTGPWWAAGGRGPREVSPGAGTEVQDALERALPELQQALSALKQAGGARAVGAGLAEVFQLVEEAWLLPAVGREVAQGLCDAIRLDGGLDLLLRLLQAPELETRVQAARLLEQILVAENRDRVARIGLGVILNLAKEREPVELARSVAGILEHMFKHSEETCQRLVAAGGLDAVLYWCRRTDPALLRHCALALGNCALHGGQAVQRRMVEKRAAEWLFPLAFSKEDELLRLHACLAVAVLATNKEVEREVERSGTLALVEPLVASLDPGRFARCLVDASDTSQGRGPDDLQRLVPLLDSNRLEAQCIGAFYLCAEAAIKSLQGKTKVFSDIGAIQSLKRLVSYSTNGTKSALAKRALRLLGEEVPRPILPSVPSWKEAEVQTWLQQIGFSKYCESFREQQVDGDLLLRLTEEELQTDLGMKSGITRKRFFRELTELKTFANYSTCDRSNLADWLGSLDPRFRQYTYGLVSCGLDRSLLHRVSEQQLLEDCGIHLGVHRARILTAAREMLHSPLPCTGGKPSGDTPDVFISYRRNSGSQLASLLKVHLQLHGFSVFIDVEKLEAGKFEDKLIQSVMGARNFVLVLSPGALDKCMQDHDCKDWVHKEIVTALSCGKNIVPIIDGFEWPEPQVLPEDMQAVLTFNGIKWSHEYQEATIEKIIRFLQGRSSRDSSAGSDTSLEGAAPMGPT
6-phosphogluconate dehydrogenase, decarboxylating (Homo sapiens), sequence (P52209 whole entry, looked up): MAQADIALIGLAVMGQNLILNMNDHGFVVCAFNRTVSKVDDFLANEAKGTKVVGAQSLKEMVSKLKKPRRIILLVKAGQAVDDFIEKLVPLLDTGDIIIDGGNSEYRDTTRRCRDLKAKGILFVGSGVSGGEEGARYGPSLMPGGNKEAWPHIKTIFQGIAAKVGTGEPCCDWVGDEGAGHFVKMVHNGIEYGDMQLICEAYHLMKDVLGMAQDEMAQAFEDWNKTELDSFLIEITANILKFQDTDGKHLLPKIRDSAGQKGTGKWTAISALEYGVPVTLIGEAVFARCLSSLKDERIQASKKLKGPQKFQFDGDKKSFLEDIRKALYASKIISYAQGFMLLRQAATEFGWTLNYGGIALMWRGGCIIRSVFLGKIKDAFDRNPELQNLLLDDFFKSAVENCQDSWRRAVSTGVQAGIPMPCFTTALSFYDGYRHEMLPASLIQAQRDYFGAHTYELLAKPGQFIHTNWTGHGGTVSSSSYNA
Mitogen-activated protein kinase 7 (Homo sapiens), sequence (Q13164 whole entry, looked up, the tested form may be a part): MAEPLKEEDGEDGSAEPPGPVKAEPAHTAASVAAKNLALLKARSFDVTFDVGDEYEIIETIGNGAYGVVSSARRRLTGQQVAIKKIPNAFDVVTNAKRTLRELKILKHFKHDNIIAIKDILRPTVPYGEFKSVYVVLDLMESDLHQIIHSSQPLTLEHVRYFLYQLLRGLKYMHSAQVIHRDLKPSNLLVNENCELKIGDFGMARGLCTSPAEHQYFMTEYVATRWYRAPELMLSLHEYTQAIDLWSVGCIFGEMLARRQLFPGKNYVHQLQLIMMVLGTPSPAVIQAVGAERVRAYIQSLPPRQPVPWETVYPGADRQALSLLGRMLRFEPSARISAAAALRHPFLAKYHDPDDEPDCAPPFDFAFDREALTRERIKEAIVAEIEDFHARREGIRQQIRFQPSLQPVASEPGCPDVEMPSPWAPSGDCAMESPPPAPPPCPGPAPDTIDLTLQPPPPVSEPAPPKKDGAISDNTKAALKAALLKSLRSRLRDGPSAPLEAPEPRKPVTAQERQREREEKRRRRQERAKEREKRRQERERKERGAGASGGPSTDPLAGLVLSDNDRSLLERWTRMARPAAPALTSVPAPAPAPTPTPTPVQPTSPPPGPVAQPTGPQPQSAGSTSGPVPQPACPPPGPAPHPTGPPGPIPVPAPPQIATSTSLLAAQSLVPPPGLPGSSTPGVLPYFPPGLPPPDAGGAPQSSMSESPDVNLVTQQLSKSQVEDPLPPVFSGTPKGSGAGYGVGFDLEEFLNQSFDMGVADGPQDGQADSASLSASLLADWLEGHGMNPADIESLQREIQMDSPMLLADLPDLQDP
ATP-dependent translocase ABCB1 (Homo sapiens), sequence (P08183 whole entry, looked up): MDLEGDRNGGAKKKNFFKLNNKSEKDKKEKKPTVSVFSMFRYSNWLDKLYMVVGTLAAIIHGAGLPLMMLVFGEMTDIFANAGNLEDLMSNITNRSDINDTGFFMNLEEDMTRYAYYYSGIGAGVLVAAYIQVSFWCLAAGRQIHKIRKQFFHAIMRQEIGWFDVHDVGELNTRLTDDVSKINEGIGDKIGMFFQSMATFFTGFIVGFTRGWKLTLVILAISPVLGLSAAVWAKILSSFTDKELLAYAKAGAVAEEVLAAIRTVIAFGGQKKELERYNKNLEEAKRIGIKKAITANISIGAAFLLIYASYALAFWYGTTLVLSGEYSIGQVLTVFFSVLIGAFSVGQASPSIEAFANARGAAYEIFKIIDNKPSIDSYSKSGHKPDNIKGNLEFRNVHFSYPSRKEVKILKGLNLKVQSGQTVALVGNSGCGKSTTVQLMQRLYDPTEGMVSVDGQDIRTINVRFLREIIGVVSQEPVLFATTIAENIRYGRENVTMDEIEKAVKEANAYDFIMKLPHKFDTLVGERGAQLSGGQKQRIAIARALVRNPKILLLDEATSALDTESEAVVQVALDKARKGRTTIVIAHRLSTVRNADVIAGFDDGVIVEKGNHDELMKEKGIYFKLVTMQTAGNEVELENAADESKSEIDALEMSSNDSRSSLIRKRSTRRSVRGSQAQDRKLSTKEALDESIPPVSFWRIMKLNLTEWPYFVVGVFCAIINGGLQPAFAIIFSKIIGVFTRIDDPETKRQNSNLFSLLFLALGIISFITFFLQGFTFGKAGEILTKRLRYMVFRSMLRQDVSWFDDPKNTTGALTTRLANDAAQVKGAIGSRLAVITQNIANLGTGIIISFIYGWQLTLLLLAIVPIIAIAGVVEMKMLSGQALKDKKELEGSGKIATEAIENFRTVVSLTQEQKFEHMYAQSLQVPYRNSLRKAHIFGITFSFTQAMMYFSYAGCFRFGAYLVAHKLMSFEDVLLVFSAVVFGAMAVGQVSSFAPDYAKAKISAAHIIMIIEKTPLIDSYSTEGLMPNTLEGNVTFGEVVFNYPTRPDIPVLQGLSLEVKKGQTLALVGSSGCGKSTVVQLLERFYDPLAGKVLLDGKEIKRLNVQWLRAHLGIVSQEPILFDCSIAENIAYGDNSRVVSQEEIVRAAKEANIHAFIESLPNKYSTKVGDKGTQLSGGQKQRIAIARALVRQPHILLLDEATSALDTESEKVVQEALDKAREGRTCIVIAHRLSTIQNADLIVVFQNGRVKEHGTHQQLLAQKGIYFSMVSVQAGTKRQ

Question: Which results are given for `CN1C2CCC1CC(OC(c1ccccc1)c1ccccc1N)C2` (stereo not given)?
Answer: inhibition [1]: 2.13% (inactive); red/green cell ratio (normalised) [2]: 0.76 (inactive); normalised cell number [2, 20]: 1.34; normalised cell number [2, 21]: 1.01; activity remaining [3]: 118% (inactive); remaining activity [4]: 119% (inactive); fold change ([5]; stronger effect = lower value): 1 (inactive); fold change [5, 22]: 2.1; cell count [5, 23]: 9770; cell count [5, 24]: 9760; z-score [6]: -0.4 (inactive)

Question: For `CN[C@@H]1[C@@H](O)C(OC2[C@@H](N)C[C@@H](N)[C@H](O[C@H]3O[C@H](C(C)O)[C@@H](O)[C@H](O)[C@H]3N)[C@H]2O)OC[C@]1(C)O` (stereo not given in full), which inhibition [1] is on record?
Answer: 15.2% (inactive)

Question: And the red/green cell ratio (normalised) [2, 25]?
Answer: 1.08 (inactive)

Question: What about the normalised cell number [2, 20] of the same compound?
Answer: 0.91

Question: What about the normalised cell number [2, 21] of the same compound?
Answer: 0.99

Question: And the activity remaining [3]?
Answer: 111% (inactive)

Question: Which results are given for `C[C@H]1CCCC(=O)CCC/C=C/c2cc(O)cc(O)c2C(=O)O1`?
Answer: inhibition [1]: 15.7% (inactive); red/green cell ratio (normalised) [2, 25]: 1.02 (inactive); normalised cell number [2, 20]: 1.02; normalised cell number [2, 21]: 1.04; activity remaining [3]: 103% (inactive)

Question: For `CC(N)Cc1ccc(O)cc1` (stereo not given), which inhibition [1] is on record?
Answer: -0.0931% (inactive)

Question: What about the red/green cell ratio (normalised) [2] of the same compound?
Answer: 0.93 (inactive)

Question: What about the normalised cell number [2, 20] of the same compound?
Answer: 1.27

Question: What about the normalised cell number [2, 21] of the same compound?
Answer: 1.19

Question: And the activity remaining [3]?
Answer: 111% (inactive)

Question: And the remaining NAD [7]?
Answer: 10 nM (inactive)

Question: Which results are given for `CC1(C)C(=O)[C@@H]2O[C@@H]2[C@@]2(C)C1C[C@@H](O)[C@]1(C)C2CC[C@@]2(C)[C@H](c3ccoc3)OC(=O)C3OC321` (stereo not given in full)?
Answer: inhibition [1]: 4.53% (inactive); red/green cell ratio (normalised) [2]: 1.01 (inactive); normalised cell number [2, 20]: 1.01; normalised cell number [2, 21]: 1.01; activity remaining [3]: 96.1% (inactive); luciferase signal [8]: 24 AU (inactive)

Question: Which parasite load remaining [9] does the source give for `S=C=NCc1ccccc1` here?
Answer: 45.7% (inactive)

Question: And the viability [9]?
Answer: 72.2%

Question: What about the inhibition [1] of the same compound?
Answer: -1.63% (inactive)

Question: What about the red/green cell ratio (normalised) [2] of the same compound?
Answer: 0.83 (inactive)

Question: And the normalised cell number [2, 20]?
Answer: 1.15

Question: And the normalised cell number [2, 21]?
Answer: 0.95

Question: And the activity remaining [3]?
Answer: 83.8% (inactive)

Question: What about the remaining NAD [7] of the same compound?
Answer: 10 nM (inactive)

Question: And the luciferase signal [8]?
Answer: 168 AU (active)

Question: With `CN1CCc2cc3c(cc2C1O)OCO3` (stereo not given) as the compound, how does the fluorescence slope change [10] read?
Answer: 10.4% (inactive)

Question: What about the inhibition [11] of the same compound?
Answer: -17.4%

Question: What about the score [12] of the same compound?
Answer: 1.48

Question: And the rescue above control [13]?
Answer: 11.7

Question: What about the cytochrome c release ratio [14] of the same compound?
Answer: 0.81

Question: What about the inhibition of aggregation [15] of the same compound?
Answer: 65.5%

Question: What about the glutamate uptake change [16] of the same compound?
Answer: 6.97%

Question: And the inclusion score [17]?
Answer: 2

Question: What about the aggregation suppression score [18] of the same compound?
Answer: 1.11

Question: What about the survival [19] of the same compound?
Answer: 16.8 (inactive)

Question: And the parasite load remaining [9]?
Answer: 109% (inactive) and 58% (inactive)

Question: What about the viability [9] of the same compound?
Answer: 90% and 91.8%

Question: And the inhibition [1]?
Answer: 0.261% (inactive)

Question: What about the red/green cell ratio (normalised) [2] of the same compound?
Answer: 1.09 (inactive)

Question: And the normalised cell number [2, 20]?
Answer: 0.97

Question: And the normalised cell number [2, 21]?
Answer: 1.06

Question: And the activity remaining [3]?
Answer: 118% (inactive)

Question: And the fold change ([5]; stronger effect = lower value)?
Answer: 0.923 (inactive)

Question: What about the fold change [5, 22] of the same compound?
Answer: 1.43

Question: And the cell count [5, 23]?
Answer: 11700

Question: And the cell count [5, 24]?
Answer: 12700

Question: What about the remaining NAD [7] of the same compound?
Answer: 10 nM (inactive)

Question: And the luciferase signal [8]?
Answer: 52 AU (inactive)
